According to PubChem BioAssay (NCI):
About 83,000 compounds went through this panel and 20% of them were active in at least one assay; those are over-represented in the sample as a whole.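 96-well plates, one dose, 48 hours. Percent growth reported; active if below 10.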 A number with no mark means an inactive call. Active and inactive are the calls of the source.

Legend:
Assay in all cases: NCI-60 one-dose screen, 48 h (100 = growth as untreated, 0 = no growth, -100 = all killed)
NCI-H23 lung = conditions: 10 µM unless noted
NCI-H226 lung = conditions: 10 µM unless noted
NCI-H322M lung = conditions: 10 µM unless noted
HOP-62 NSCLC = conditions: 10 µM unless noted
HOP-92 NSCLC = conditions: 10 µM
NCI-H522 lung = conditions: 10 µM
A549/ATCC NSCLC = conditions: 10 µM unless noted
786-0 renal = conditions: 10 µM unless noted
COLO 205 colon = conditions: 10 µM unless noted
NCI-H460 lung = conditions: 10 µM unless noted

SMILES | growth (NCI-H23 lung) | growth (NCI-H226 lung) | growth (NCI-H322M lung) | growth (HOP-62 NSCLC) | growth (HOP-92 NSCLC) | growth (NCI-H522 lung) | growth (A549/ATCC NSCLC) | growth (786-0 renal) | growth (COLO 205 colon) | growth (NCI-H460 lung)
CCCC(=O)Nc1ccccc1C(=O)O | 86.6% | 101% | 107% | 96.9% | 95.7% | 90.7% | 94.3% | 112% | – | –
OC(c1ccccc1)(c1ccccc1)C(F)(F)F | 97.4% | 112% | 116% | 102% | 95.7% | 84.6% | 99.1% | 106% | 107% | –
O=C(NC1CCN(Cc2ccccc2)CC1)c1cc(-c2cccnc2)nc2ccc(Cl)cc12 | 67.9% | 84% | 91.6% | 101% | 56.5% | 90.4% | 56.3% | 78.7% | -37.3% (active) | –
Nc1ccc(N=Nc2ccccc2)c2cc(S(=O)(=O)O)ccc12 | 91.4% | 103% | 104% | 92.4% | 94.5% | 88.5% | 99.3% | 104% | 116% | –
Cc1nc2ccccc2c(=O)n1-c1cccc(OCc2cn(-c3cccc(O)c3)nn2)c1 | 95.1% | 105% | 101% | 93.4% | 81.6% | 72.1% | 95.3% | 107% | 122% | –
Oc1ccc2ccccc2c1/C=N\Nc1ccccn1 | 0% (active) | 9.04% (active) | -12.6% (active) | -8.47% (active) | -15.1% (active) | 6.74% (active) | 8.68% (active) | -29.3% (active) | 91% | –
CC(C)(C)C(=O)OCOP(=O)(OCOC(=O)C(C)(C)C)C1CC(O)N(O)C1=O (stereo unspecified) | 21% | 71.6% | 30.5% | 35.7% | 28.2% | 8.02% (active) | 64.3% | 14.5% | 45% | –
COc1ccc(-c2nc(N)n(C(=S)Nc3ccccc3)n2)cc1 | 92.2% | 92.6% | 101% | 87.3% | 85.8% | 88.5% | 102% | 105% | 105% | –
CCCCCCCCCCCCCCCCC(=O)O.CCCCCCCCCCCCCCCCCC(=O)O.CCCCCCCCCCCCCCCCCC(=O)O.CCCCCCCCCCCCCCCCCC(=O)O.CCCCCCCCCCCCCCCCCC(=O)O.CO[CH-]OC12COC1CC(O)C1(C)C(O)C(OC(C)O)C3=C(C)C(OC(=O)C(O)C([NH-])c4ccccc4)CC(O)(C(OC(=O)c4ccccc4)C21)C3(C)C.[Cu+].[Zn].[Zn].[Zn].[Zn].[Zn] (stereo unspecified) | 43.6% | 73.2% | 28.6% | 56.4% | 41.5% | 16.4% | 27.8% | 41.7% | 14.7% | –
N#CC1=C(N2CCOCC2)NC2c3ccccc3Sc3ccccc3N2C1=N (stereo unspecified) | 99% | 94.5% | 117% | 78.3% | 84.5% | 83.6% | 103% | 104% | 96.8% | –
CN1CCN(Cc2ccc(NC(=O)c3cncc(C#Cc4c(N)ncc5ccc(F)cc45)c3)cc2C(F)(F)F)CC1 | 30.6% | 8.85% (active) | 27.7% | 22.1% | -22.7% (active) | 49.7% | 26.5% | -71.9% (active) | – | –
O=C(O)c1ccc(Br)nc1 | 102% | 98.4% | 101% | 91.6% | 94.6% | 87.8% | 89.6% | 100% | 105% | –
C/C=C(/C)C(=O)OC1C=C(CO)C(=O)C(OC(=O)/C(C)=C\C)C1C(C)C (stereo unspecified) | -66.3% (active) | -0.591% (active) | -90.3% (active) | -31.4% (active) | -72.8% (active) | -52.8% (active) | -9.36% (active) | -88.6% (active) | – | –
CCN(CCO)CCNc1ccc(C)c2sc3cc(OC)ccc3c(=O)c12 | 79.6% | 73.5% | 76.1% | 62% | 55.8% | 62.6% | 59.4% | 66.6% | 48.9% | –
C=CCNC(=S)NNc1ccc([N+](=O)[O-])cn1 | 93.5% | 94.4% | 89.7% | 105% | 98.1% | 80.4% | 101% | 105% | – | –
N#Cc1c(N)nc(Nc2nc3ccccc3[nH]2)nc1-c1ccc(Cl)cc1 | 101% | 81.2% | 117% | 112% | 78.4% | 90.4% | 105% | – | 94.7% | –
O=C(/C=C1\C(=O)N(Cc2ccc([N+](=O)[O-])cc2)c2ccccc21)c1ccc(OCCN2CCCCC2)cc1 | -10.4% (active) | -41.1% (active) | 49.2% | – | -74.5% (active) | -75% (active) | 48.2% | -88.1% (active) | – | 39%
CCOC(=O)CNS(=O)(=O)CC(=O)c1ccccc1 | 101% | 101% | 87.9% | 83.8% | – | 89.8% | 116% | 97.5% | 130% | –
C=C1CCC2C3(C)COC(c4ccccc4)OC3CCC2(C)C1C/C=C1/C(=O)OCC1O (stereo unspecified) | 87.2% | 92.2% | 87.3% | 117% | – | 55.4% | – | 91% | – | –
CC([C@H]1CCC2C3CCC4C[C@@H](N)CC[C@]4(C)C3CC[C@@]21C)N(C)C (stereo partly specified) | 77.1% | 112% | 77.3% | 104% | 53.1% | 102% | 86.1% | 71.7% | 6.07% (active) | –
CC(=O)CCS(=O)c1ccccc1 (stereo unspecified) | 98.1% | 107% | 93.7% | 105% | 92.8% | 82.7% | 96.1% | 105% | 124% | –
COc1ccccc1CNCCCN1C(=O)c2ccc3c4c(ccc(c24)C1=O)C(=O)N(CCCNCc1ccccc1OC)C3=O | -72.8% (active) | -64.7% (active) | -46.6% (active) | -35.9% (active) | -19.5% (active) | -90% (active) | -86.5% (active) | -50% (active) | -6.12% (active) | –
CC1=C[C@@H]2c3c(c(O)c(O)c4oc5cc(O)cc(O)c5c(=O)c34)[C@@H](c3cc(O)c(O)c4oc5cc(O)cc(O)c5c(=O)c34)[C@@H]2C(C)(C)C1 | -20.3% (active) | 8.46% (active) | 16.9% | – | -15% (active) | -60.8% (active) | 9.43% (active) | -40.3% (active) | – | -28.3% (active)
CC1(C)NC(=S)NC1=O | 101% | 99.6% | 107% | 104% | 101% | 116% | 98% | 100% | 108% | –
CC(=O)C(CO)C(=O)Nc1ccccc1 (stereo unspecified) | 103% | 96.9% | 85.9% | 93.3% | 96.6% | 82.3% | 93.6% | 96.8% | 99.5% | –
CCN(CC)c1ccc2nc3ccc(N=Nc4ccc(O)cc4)cc3[n+](-c3ccccc3)c2c1 | 63.9% | 98.1% | 95.8% | 52.5% | 88.4% | 37.2% | 35.9% | 88.5% | -6.39% (active) | –
N#Cc1ccc(NC2c3ccccc3CC2O)cc1 (stereo unspecified) | 101% | 102% | 114% | 105% | 85% | 104% | 106% | 108% | 108% | –
COc1ccc(-c2nc(SCC(C)C)nc(Nc3ccc(C(=O)O)cc3)c2C#N)cc1 | 88.8% | 87.7% | 96.9% | 116% | 89% | 84.7% | 89% | 106% | 89.7% | –
